Measured values as given in PubChem BioAssay (NCATS).
Results filed as inconclusive are left out. Activity calls are given as the source filed them. The call rests on the fitted dose curve; in most records, active means well fitted curve in the direction sought with a large enough effect; inconclusive means small, poorly fitted or top-dose-only effect, or another doubt; inactive means no such curve, though single readings can be large; an effect the other way counts as inactive or inconclusive.

How the values were obtained:
[1] = Cellular Toxicity (caspase-3) N2a (AID 665); conditions: N2a cells, luminescence, normalized: DMSO 0%, 10 µM staurosporine 100%; at 92.2 µM (top of the series);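 further: compound exposure lasted 16 h at 37 °C before readout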
Summary of the method: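 N2a cells, 1500/well, 5 h settle at 37 °C; cpd 16 h, 37 °C; Caspase-Glo 3/7, 1 h RT; luminescence. Norm: DMSO = 0, 10 uM staurosporine = 100%. AC50, Hill fit.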

[2] = Cellular Toxicity (caspase-3) NIH 3T3 (AID 666);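 further: caspase signal read after 16 h compound exposure; 0% = DMSO basal and 100% = 100 µM tamoxifen stimulation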
Summary of the method: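 Luminescence from aminoluciferin released by caspase-3/7 cleavage of a peptide substrate served as read-out. Mouse fibroblast NIH 3T3 cells were exposed to compounds over a concentration range for 16 hours, and AC50 values came from standard Hill modelling.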

[3] = Cellular Toxicity (caspase-3) Renal Proximal Tubule (AID 667); conditions: renal proximal tubule cells; at 91.7 µM (top of the series), primary cells freshly taken from rat, solvent-only wells 0%, staurosporine 100% unless noted;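 further: cells exposed to compound for 16 hours at 37 °C before detection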
Summary of the method: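 In qHTS format, rat primary proximal tubule cells seeded at 1000 per well are exposed to compounds for 16 hours at 37 °C. An increase in Caspase-Glo 3/7 luminescence indicates caspase activation.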

[4] = target: Cytochrome P450 3A4 (Homo sapiens) (UniProt P08684); test: qHTS Assay for Inhibitors and Substrates of Cytochrome P450 3A4 (AID 884); further: on the % scale 0 is the no-effect control and ±100 the full control effect; nearly all actives have a fitted effect of over 50% in size
Sequence of Cytochrome P450 3A4 (Homo sapiens) (P08684 whole entry, looked up): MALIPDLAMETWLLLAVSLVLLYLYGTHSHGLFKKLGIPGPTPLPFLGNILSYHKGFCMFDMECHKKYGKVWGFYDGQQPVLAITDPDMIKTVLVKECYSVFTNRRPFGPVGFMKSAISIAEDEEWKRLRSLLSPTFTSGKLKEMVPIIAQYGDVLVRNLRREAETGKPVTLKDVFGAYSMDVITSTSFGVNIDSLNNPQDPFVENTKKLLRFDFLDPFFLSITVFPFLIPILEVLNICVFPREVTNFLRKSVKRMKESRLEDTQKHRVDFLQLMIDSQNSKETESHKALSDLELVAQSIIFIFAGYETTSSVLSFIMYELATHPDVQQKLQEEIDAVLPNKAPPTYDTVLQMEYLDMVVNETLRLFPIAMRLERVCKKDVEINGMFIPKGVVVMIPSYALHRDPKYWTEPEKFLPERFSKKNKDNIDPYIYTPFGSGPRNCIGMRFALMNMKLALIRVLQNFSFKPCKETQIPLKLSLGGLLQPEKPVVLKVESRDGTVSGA
Summary of the method: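 20 nM human CYP3A4 with 25 uM Luciferin-PPXE (at KM) in 200 mM KPO4, preincubated 10 min with compound; NADPH regeneration started a 60 min RT reaction. Luciferin detected by luminescence, normalized to 57 uM ketoconazole as full inhibition.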

[5] = Cell Viability - LYMP2-001 (AID 921);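 further: 0% = DMSO only and full inhibition = tetraoctylammonium bromide control wells; nearly all actives have a fitted effect of over 70% in size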
Summary of the method: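 qHTS, 1536-well; lymphoblastoid cells, 24 hr compound, 37 C; ATP by CellTiter-Glo, 30 min RT; luminescence; Hill-fit AC50.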

[6] = MultiTox-Fluor Cytotoxicity Assay - LYMP1-001 - Dead Cells (AID 946)
Summary of the method: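 Cytotoxicity as increased dead-cell protease fluorescence (bis-AAF-R110, 485/520 nm), read 60 min after MultiTox-Fluor reagent. Human lymphoblastoid line exposed 16 h; Hill-fitted AC50, with DMSO as 0% and 15 uM tetraoctylammonium bromide as 100%.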

[7] = MultiTox-Fluor Cytotoxicity Assay - LYMP1-001 - Live Cells (AID 947);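 further: 0% = DMSO only and full inhibition = tetraoctylammonium bromide control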
[8] = Cell Viability - LYMP1-002 - Assay at 16 hr (AID 948);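 further: 0% = DMSO alone and full effect = 92 µM tetraoctylammonium bromide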
Summary of the method: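 Acute cytotoxicity is scored as a concentration-dependent fall in intracellular ATP in a human lymphoblastoid line (LYMP1-002) after 16 hr compound exposure at 37 C, measured by luciferase luminescence.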

[9] = MultiTox-Fluor Cytotoxicity Assay - LYMP1-002 - Live Cells (AID 955); further: on the % scale 0 is the no-effect control and ±100 the full control effect
Summary of the method: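 Read-out is live-cell protease activity (cell-permeant GF-AFC substrate, fluorescence Ex/Em=405/510), where a decrease indicates acute toxicity. Human lymphoblastoid cells were treated 16 hours at 37 C in a concentration series, and AC50 values came from standard Hill modelling.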

[10] = MultiTox-Fluor Cytotoxicity Assay - LYMP1-002 - Dead Cells (AID 960); further: nearly all actives have a fitted effect of over 60% in size
Summary of the method: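 LYMP1-002 cells 2500/well; 5 hr 37 C pre-incubation; compound 16 hr 37 C; MultiTox-Fluor reagent 60 min RT; dead-cell fluor Ex/Em 485/520. Norm. to DMSO (0%) vs 15 uM tetraoctylammonium bromide (100%); Hill AC50.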

[11] = MultiTox-Fluor Cytotoxicity Assay - LYMP1-003 - Dead Cells (AID 961); further: nearly all actives have a fitted effect of over 70% in size
Summary of the method: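 Dead-cell protease release, detected as bis-AAF-R110 fluorescence at 485/520 nm, was measured in LYMP1-003 cells after 16 h compound treatment at 37 C. AC50 values came from Hill-modeled qHTS curves normalized to DMSO (0%) and 15 uM tetraoctylammonium bromide (100%).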

[12] = MultiTox-Fluor Cytotoxicity Assay - LYMP1-003 - Live Cells (AID 962);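 further: 0% = DMSO only and full loss = 92 µM tetraoctylammonium bromide; cytotoxic hits lower the live-cell protease signal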
Summary of the method: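 qHTS, 1536-well; 2500 cells/well LYMP1-003; 5 hr 37 C settle; cpd 16 hr 37 C; MultiTox-Fluor reagent 60 min RT; live-cell protease fluor. 405/510; Hill-fit AC50; tetraoctylammonium bromide pos. ctrl.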

[13] = Cell Viability - LYMP1-003 - Assay at 24 hr (AID 963);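 further: plate controls were DMSO only for no effect and tetraoctylammonium bromide positive control for full effect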
Summary of the method: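 Cells seeded at 2500/well, 5 hr at 37 C; compounds added; 24 hr at 37 C; CellTiter-Glo added, 30 min room temperature; luminescence read. Decrease in ATP taken as cytotoxicity, AC50 from Hill modelling.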

[14] = Cell Viability - LYMP1-003 - Assay at 40 hr (AID 964); further: on the % scale 0 is the no-effect control and ±100 the full control effect; nearly all actives have a fitted effect of over 60% in size
Summary of the method: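 Cells were seeded at 2500 per well and incubated 5 hr at 37 C. Compounds were added across a concentration series and left 40 hr at 37 C. CellTiter-Glo was added for 30 min at room temperature before luminescence reading.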

[15] = Cell Viability - LYMP2-003 (AID 965);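 further: cells exposed to compounds for 24 h before reading; 0% = DMSO only and full effect = 92 µM tetraoctylammonium bromide; nearly all actives have a fitted effect of over 50% in size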
Summary of the method: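 Acute cytotoxicity is scored as a concentration-dependent drop in intracellular ATP, measured by luciferase luminescence in human lymphoblastoid cells treated for 24 hours at 37 C. AC50 values derive from Hill-equation modelling.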

[16] = Cell Viability - LYMP2-004 (AID 966);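 further: plate controls were DMSO only for no effect and tetraoctylammonium bromide control for full effect; nearly all actives have a fitted effect of over 65% in size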
Summary of the method: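 Cells seeded 2500/well, rested 5 hr at 37 C, dosed across a concentration series, incubated 24 hr at 37 C, then CellTiter-Glo added for 30 min at room temperature and luminescence read. Hill fitting gave AC50.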

[17] = Cell Viability - LYMP2-005 (AID 967);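 further: plate controls were DMSO only for no effect and 92 µM tetraoctylammonium bromide control for full effect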
Summary of the method: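 qHTS viability screen in LYMP2-005 cells: 24 h at 37 C with compound, ATP luminescence via CellTiter-Glo, AC50 from Hill curves.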

[18] = Cell Viability - LYMP2-009 (AID 968);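 further: 0% = DMSO alone and the full-kill end = tetraoctylammonium bromide at 92 µM; nearly all actives have a fitted effect of over 55% in size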
[19] = Cell Viability - LYMP2-011 (AID 969);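 further: 0% = DMSO only and full inhibition = 92 µM tetraoctylammonium bromide; nearly all actives have a fitted effect of over 60% in size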
Summary of the method: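 2500 cells/well, 5 hr 37 C; compound added, 24 hr 37 C; CellTiter-Glo 30 min RT; luminescence. qHTS concentration-response, Hill-equation AC50. Tetraoctylammonium bromide positive control.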

[20] = Cell Viability - LYMP2-013 (AID 970);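 further: 0% = DMSO only and full inhibition = tetraoctylammonium bromide control; nearly all actives have a fitted effect of over 55% in size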
Summary of the method: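 qHTS; 2500 lymphoblastoid cells/well; 5 hr 37 C settle; cpd 24 hr 37 C; CellTiter-Glo, 30 min RT; luminescence. AC50 = Hill fit.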

[21] = Cell Viability - LYMP2-015 (AID 971);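 further: 0% = DMSO only and full effect = 92 µM tetraoctylammonium bromide; nearly all actives have a fitted effect of over 55% in size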
Summary of the method: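 Luminescent ATP read-out (CellTiter-Glo) served as the viability measure after lymphoblastoid cells were exposed to compounds for 24 hours at 37 C. Concentration-response data were fitted with the Hill equation to give AC50.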

[22] = Cell Viability - LYMP2-017 (AID 972); further: on the % scale 0 is the no-effect control and ±100 the full control effect; nearly all actives have a fitted effect of over 55% in size
Summary of the method: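 2500 cells/well, 5 h 37 C; cpd 24 h 37 C in complete medium; CellTiter-Glo, 30 min RT; luminescence (ATP). AC50 via Hill fit, qHTS.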

[23] = Cell Viability - LYMP2-019 (AID 973)
Summary of the method: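 Luminescent ATP read-out (CellTiter-Glo, 30 min room temperature) served as the viability measure after 24 hr treatment of lymphoblastoid cells at 37 C. Concentration-response data were fitted to the Hill equation for AC50.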

[24] = Cell Viability - LYMP2-021 (AID 974)
Summary of the method: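 Plate 2500 lymphoblastoid cells per well and incubate 5 hr at 37 C. Add compounds over a concentration range and incubate 24 hr at 37 C. Add CellTiter-Glo, wait 30 min at room temperature, read luminescence.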

Clc1cc(Cl)c(-c2cc(Cl)c(Cl)cc2Cl)cc1Cl
inactive: caspase-3 activation [1] -0.702% | outcome [2] | caspase-3 activation [3] -3.51% [at 91.7 µM] | Potency [4] | Potency [5] | Potency [6] | Potency [7] | Potency [8] | outcome [9] | Potency [10] | Potency [11] | Potency [12] | Potency [13] | Potency [14] | Potency [15] | Potency [16] | Potency [17] | Potency [18] | Potency [19] | Potency [20] | Potency [21] | Potency [22] | Potency [23] | Potency [24]
